The source of these data is PubChem BioAssay.

Several values for one entry are separate records, joined by “and”; a condition that tells them apart may be missing. Equal values may be shown once. Values without a mark were called inactive. For some of these results: Results with a measured potency or affinity are listed apart. Activity calls are given as the source filed them. Unless noted, no rule for the calls is given here.

Assay [1] is described as follows: antimalarial activity against Dd2 strain (AID 2302;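 active = growth inhibition above 50% at the single 2 µM test dose, taken to imply half-maximal potency below 2 µM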;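 also: 0% = DMSO untreated growth and 100% = chloroquine plus artemisinin killed control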). As to conditions: P. falciparum Dd2 in RBCs, LDH growth readout, 72 h; at 2 µM; active compounds read high.
Assay [2] is described as follows: human hepatoma cell viability loss – ATP luminescence, cytotoxicity control for P. falciparum antimalarial project, primary screen (AID 2303;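 active = inhibition above 50%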;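 also: 0% = DMSO wells and 100% = digitonin-killed cells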). The note with it: HepG2 viability, 24-48 h, at 10 µM, active compounds read high.
Assay [3] concerns the target L-lactate dehydrogenase (Plasmodium falciparum (isolate CDC / Honduras)) (UniProt Q27743). As to the kind of experiment: PfLDH activity inhibition – cell lysate, 3D7 strain, counter-screen for P. falciparum growth inhibition project (AID 2304).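 Also: 0% = vehicle and 100% = reference inhibitor.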 As to conditions: P. falciparum 3D7 crude extract, LDH APAD/NBT absorbance; at 2 µM; active compounds read high. Background: The purpose of a counterscreen is to sort out artefacts and off-target activity.

Assay [4] is described as follows: inhibition of 3D7 malaria parasite growth – strain 3D7 (AID 2306).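 Also: 0% = DMSO wells and 100% = chloroquine plus artemisinin control wells.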 As to conditions: P. falciparum 3D7 erythrocytic growth, LDH absorbance, 72 h; at 2 µM; active compounds read high.
For assay [5], the target named is Calcium-dependent protein kinase 1 (Plasmodium falciparum (isolate 3D7)) (UniProt P62344). Briefly: PfCDPK1 kinase inhibitors, biochemical, TCAMS library (AID 1159585; cut-off not given, nearly all actives have IC50 up to about 0.98 µM;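 also: inhibitors leave more ATP so luminescence rises with inhibition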). The note with it: recombinant PfCDPK1, Kinase-Glo ATP depletion luminescence. Background: Kinase-Glo measures the ATP left after a reaction by luminescence.
For assay [6], the target named is Plasmodium falciparum protein kinase 6 (PK6, PF3D7_1337100) (UniProt Q8IDW1). As to the kind of experiment: PfPK6 kinase inhibitors, biochemical, TCAMS library (AID 1159586). As to conditions: recombinant PfPK6, Kinase-Glo ATP depletion luminescence.
Assay [7] addresses Protein kinase 7 (PK7), Plasmodium falciparum 3D7 (PF3D7_0213400) (UniProt Q7YTF7). Briefly: inhibition of Plasmodium PK7 catalytic activity – biochemical, TCAMS antimalarial set, Kinase-Glo luminescence (AID 1159587). As to conditions: recombinant PfPK7, Kinase-Glo ATP depletion luminescence.
Assay [8] deals with Calcium-dependent protein kinase 4 (Plasmodium falciparum (isolate 3D7)) (UniProt Q8IBS5). As to the kind of experiment: PfCDPK4 kinase inhibitors, biochemical, TCAMS library (AID 1159588; cut-off not given, nearly all actives have IC50 up to about 0.91 µM). As to conditions: recombinant PfCDPK4, Kinase-Glo ATP depletion luminescence.
Chain of Calcium-dependent protein kinase 4 (Plasmodium falciparum (isolate 3D7)) (Q8IBS5 whole entry, looked up): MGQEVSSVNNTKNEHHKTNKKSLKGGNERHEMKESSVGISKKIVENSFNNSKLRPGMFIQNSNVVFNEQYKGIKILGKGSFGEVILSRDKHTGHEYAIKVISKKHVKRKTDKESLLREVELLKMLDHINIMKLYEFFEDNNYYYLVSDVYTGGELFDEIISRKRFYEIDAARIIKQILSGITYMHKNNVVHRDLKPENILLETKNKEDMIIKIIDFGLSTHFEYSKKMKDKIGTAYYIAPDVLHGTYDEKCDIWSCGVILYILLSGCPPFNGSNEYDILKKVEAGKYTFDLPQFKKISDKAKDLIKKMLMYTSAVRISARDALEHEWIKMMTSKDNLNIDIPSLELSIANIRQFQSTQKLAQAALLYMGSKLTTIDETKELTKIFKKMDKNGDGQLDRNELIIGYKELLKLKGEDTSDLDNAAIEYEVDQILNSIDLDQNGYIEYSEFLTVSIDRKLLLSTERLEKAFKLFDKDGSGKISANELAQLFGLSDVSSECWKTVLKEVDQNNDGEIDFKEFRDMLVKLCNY

Chain of L-lactate dehydrogenase (Plasmodium falciparum (isolate CDC / Honduras)) (Q27743 whole entry, looked up): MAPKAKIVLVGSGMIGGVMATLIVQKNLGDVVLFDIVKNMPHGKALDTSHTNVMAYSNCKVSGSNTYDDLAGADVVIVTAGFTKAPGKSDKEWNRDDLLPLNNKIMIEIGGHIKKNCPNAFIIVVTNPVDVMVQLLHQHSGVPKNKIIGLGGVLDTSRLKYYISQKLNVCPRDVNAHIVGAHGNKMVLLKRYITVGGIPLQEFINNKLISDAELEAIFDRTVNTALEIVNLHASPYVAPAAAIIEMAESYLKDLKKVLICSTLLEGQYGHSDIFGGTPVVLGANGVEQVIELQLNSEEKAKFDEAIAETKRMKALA
Chain of Plasmodium falciparum protein kinase 6 (PK6, PF3D7_1337100) (Q8IDW1 1-305): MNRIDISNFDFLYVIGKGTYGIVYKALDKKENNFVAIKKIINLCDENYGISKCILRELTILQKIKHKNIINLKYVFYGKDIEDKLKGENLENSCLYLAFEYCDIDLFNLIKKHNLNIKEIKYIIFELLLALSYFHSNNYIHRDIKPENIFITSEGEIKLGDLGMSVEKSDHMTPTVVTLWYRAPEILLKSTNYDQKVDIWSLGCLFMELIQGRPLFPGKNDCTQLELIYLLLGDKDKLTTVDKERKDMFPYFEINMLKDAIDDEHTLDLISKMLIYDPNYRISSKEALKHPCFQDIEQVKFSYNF
Chain of Protein kinase 7 (PK7), Plasmodium falciparum 3D7 (PF3D7_0213400) (Q7YTF7 1-343): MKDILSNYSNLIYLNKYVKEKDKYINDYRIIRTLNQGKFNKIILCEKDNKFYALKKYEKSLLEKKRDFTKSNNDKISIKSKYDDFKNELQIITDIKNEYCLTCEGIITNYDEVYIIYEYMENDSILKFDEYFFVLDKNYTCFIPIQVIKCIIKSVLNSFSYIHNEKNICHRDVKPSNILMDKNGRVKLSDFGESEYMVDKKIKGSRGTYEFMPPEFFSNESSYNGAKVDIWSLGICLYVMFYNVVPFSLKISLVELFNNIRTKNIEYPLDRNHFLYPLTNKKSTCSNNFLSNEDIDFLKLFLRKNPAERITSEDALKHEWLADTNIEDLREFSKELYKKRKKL
Chain of Calcium-dependent protein kinase 1 (Plasmodium falciparum (isolate 3D7)) (P62344 whole entry, looked up): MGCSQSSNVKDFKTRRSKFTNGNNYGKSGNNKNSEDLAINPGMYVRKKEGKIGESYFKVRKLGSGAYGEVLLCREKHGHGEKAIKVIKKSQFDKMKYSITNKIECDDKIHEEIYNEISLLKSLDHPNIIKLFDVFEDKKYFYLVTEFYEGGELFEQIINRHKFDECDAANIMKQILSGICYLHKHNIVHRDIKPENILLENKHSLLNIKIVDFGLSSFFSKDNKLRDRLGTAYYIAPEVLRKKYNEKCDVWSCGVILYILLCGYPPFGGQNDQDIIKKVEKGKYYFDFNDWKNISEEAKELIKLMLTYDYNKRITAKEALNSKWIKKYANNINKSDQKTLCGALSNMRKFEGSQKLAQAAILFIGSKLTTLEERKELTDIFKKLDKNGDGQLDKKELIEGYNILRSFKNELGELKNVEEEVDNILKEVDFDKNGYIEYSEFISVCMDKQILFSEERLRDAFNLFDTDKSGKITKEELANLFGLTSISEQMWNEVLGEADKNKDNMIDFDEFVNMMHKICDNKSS

In the case of `O=C(O)c1ccc2nc(-c3ccc(-c4ccccc4)cc3)n(C3CCN(Cc4ccc(-c5ncc[nH]5)cc4)CC3)c2c1`, the values for the growth inhibition in assay [1] and in assay [4] were 99% (active) and 91% (active), respectively. In addition, the inhibition (in general, the change of the read-out against control, counted positive when it falls) in assay [2] was 3%; in assay [3], 1%. Also, the outcome in assay [5], in assay [6], in assay [7] and in assay [8] was inactive.

As for `CCCCCC(C)C(C)c1cc(O)c2c(c1)O[C@@]1(C(C)C)CC(O)[C@H](C)[C@@H]2C1` (some centres undefined), the growth inhibition in assay [1] is 87% (active); in assay [4], 93% (active). In addition, the results for the inhibition in assay [2] and in assay [3] were 1% and -3%, respectively. In addition, the result in assay [5], in assay [6], in assay [7] and in assay [8] was inactive.

As for `COc1ccc2[nH]cc(C3=CCN(Cc4ccccc4)CC3)c2c1`, the values for the growth inhibition in assay [1] and in assay [4] were 84% (active) and 90% (active), respectively. Besides, the inhibition in assay [2] was 51% (active); in assay [3], -5%. In addition, the outcome in assay [5], in assay [6], in assay [7] and in assay [8] was inactive.

Take `Cc1c(C(=O)N[C@@H](C)c2ccccc2)c2cc(O)c(Br)cc2n1C1CCCCC1`: the figures for the growth inhibition in assay [1] and in assay [4] were 95% (active) and 98% (active), respectively. Besides, the inhibition in assay [2] was 4%; in assay [3], -6%. Also, the outcome in assay [5], in assay [6], in assay [7] and in assay [8] was inactive.

Consider `COC(=O)c1ccc(CC(C)NCC(O)c2cc(Cl)c(N)c(Cl)c2)cc1` (centres undefined), for which the figures for the growth inhibition in assay [1] and in assay [4] were 66% (active) and 91% (active), respectively. Also, the inhibition was -2% in assay [2] and -7% in assay [3]. Besides, the result in assay [5], in assay [6], in assay [7] and in assay [8] was inactive.

Regarding `CC(C)CNCc1ccc(-c2cccc(CN(C(=O)CCC3CCCC3)C3CCN(Cc4ccccc4)CC3)c2)cc1`, the figures for the growth inhibition in assay [1] and in assay [4] were 92% (active) and 101% (active), respectively. In addition, the figures for the inhibition in assay [2] and in assay [3] were 62% (active) and -7%, respectively. Moreover, the outcome in assay [5], in assay [6], in assay [7] and in assay [8] was inactive.

Consider `CC(Cc1ccc(C(C)(C)C)cc1)NCC(O)c1ccccc1` (centres undefined), for which the figures for the growth inhibition in assay [1] and in assay [4] were 89% (active) and 94% (active), respectively. The inhibition in assay [2] is 5%; in assay [3], 3%. Also, the outcome in assay [5], in assay [6], in assay [7] and in assay [8] was inactive.

For the compound `Cc1cc(CN2CCN(CCOC(c3ccccc3)c3ccccc3)CC2)ccc1O`, the growth inhibition in assay [1] is 96% (active); in assay [4] it was 97% (active). Besides, the results for the inhibition in assay [2] and in assay [3] were 9% and -1%, respectively. The outcome in assay [5], in assay [6], in assay [7] and in assay [8] was inactive.

Turning to `Oc1ccccc1CNCC(O)c1cccc(C(F)(F)F)c1` (centres undefined), the growth inhibition in assay [1] was 97% (active); in assay [4], 100% (active). The figures for the inhibition in assay [2] and in assay [3] were 1% and 0%, respectively. Besides, the result in assay [5], in assay [6], in assay [7] and in assay [8] was inactive.

On to `O=C(/C=C/c1ccc(Cl)c(Cl)c1)NC1CCC(CN2CCC(c3c[nH]c4ccc(O)cc34)CC2)CC1` (centres undefined), for which the growth inhibition in assay [1] was 99% (active) and 101% (active); in assay [4], 100% (active) and 101% (active). The inhibition in assay [2] was 38% and 35%; in assay [3], -1% and 6%. Further, the result in assay [5], in assay [6], in assay [7] and in assay [8] was inactive.

As for `S=C(NCC1CCCCC1)NC1CCC(CN2CCC(c3c[nH]c4ccccc34)CC2)CC1` (centres undefined), the growth inhibition was 10% in assay [1] and 88% (active) in assay [4]. In addition, the results for the inhibition in assay [2] and in assay [3] were 29% and 6%, respectively. Besides, the outcome in assay [5], in assay [6], in assay [7] and in assay [8] was inactive.

Consider `CC(Cc1ccc(OC2CCCCC2)cc1)NCC(O)c1cccc(Cl)c1` (centres undefined), for which the growth inhibition in assay [1] and in assay [4] was 99% (active) each time. Besides, the inhibition was 66% (active) in assay [2] and -4% in assay [3]. Besides, the outcome in assay [5], in assay [6], in assay [7] and in assay [8] was inactive.

`Cc1ccc(CC(C)NCC(O)c2cccc(C(F)(F)F)c2)cc1F` (centres undefined): the growth inhibition in assay [1] was 91% (active); in assay [4] it was 97% (active). Also, the inhibition is 15% in assay [2] and 3% in assay [3]. Also, the outcome in assay [5], in assay [6], in assay [7] and in assay [8] was inactive.

For `C/C=C1/CN2CC[C@H]1C[C@H]2[C@H](O)c1ccnc2ccc(OC)cc12`, the growth inhibition was 45% in assay [1] and 99% (active) in assay [4]. For the same compound, the inhibition in assay [2] is -16%; in assay [3], 0%. Moreover, the outcome in assay [5], in assay [6], in assay [7] and in assay [8] was inactive.

As for `O=[N+]([O-])c1ccc(Oc2c(Cl)cc(S(=O)(=O)NC3CCC(CN4CCC(c5c[nH]c6ccccc56)CC4)CC3)cc2Cl)c(Cl)c1` (centres undefined), the values for the growth inhibition in assay [1] and in assay [4] were 64% (active) and 100% (active), respectively. Besides, the inhibition in assay [2] was 30%; in assay [3], -4%. The result in assay [5], in assay [6], in assay [7] and in assay [8] was inactive.

Regarding `CC(C)N(C)C(=O)n1cnc(S(=O)(=O)C2C[C@@H]3CC[C@H]2C3)n1` (some centres undefined), the growth inhibition in assay [1] was 96% (active); in assay [4] it was 97% (active). Further, the values for the inhibition in assay [2] and in assay [3] were 26% and 6%, respectively. In addition, the outcome in assay [5], in assay [6], in assay [7] and in assay [8] was inactive.

Turning to `Cc1cc(C)c(CC(C)NCC(O)c2cccc(C(F)(F)F)c2)c(C)c1` (centres undefined), the results for the growth inhibition in assay [1] and in assay [4] were 99% (active) and 100% (active), respectively. Also, the results for the inhibition in assay [2] and in assay [3] were 0% and 5%, respectively. The result in assay [5], in assay [6], in assay [7] and in assay [8] was inactive.

With `O=C(/C=C/c1ccc(Cl)c(Cl)c1)N(Cc1ccccc1)C1CCC(CN2CCC(c3c[nH]c4ccccc34)CC2)CC1` (centres undefined), the growth inhibition is 59% (active) in assay [1] and 101% (active) in assay [4]. The inhibition in assay [2] is 37%; in assay [3], -6%. Besides, the result in assay [5], in assay [6], in assay [7] and in assay [8] was inactive.

With `O=C(/C=C/c1ccc(Cl)c(Cl)c1)Nc1cccc(CN2CCC(c3c[nH]c4ccc(O)cc34)CC2)c1`, the growth inhibition in assay [1] was 90% (active); in assay [4] it was 101% (active). Moreover, the inhibition in assay [2] is 11%; in assay [3], 0%. The result in assay [5], in assay [6], in assay [7] and in assay [8] was inactive.

Turning to `COC(C(=O)OCCC1CCCN1C)(c1ccccc1)c1ccccc1` (centres undefined), the growth inhibition in assay [1] is 9%; in assay [4], 98% (active). Moreover, the inhibition in assay [2] is 6%; in assay [3] it was 2%. Further, the outcome in assay [5], in assay [6], in assay [7] and in assay [8] was inactive.

Regarding `CC[C@H]1CN2CC[C@@H]1C[C@H]2[C@H](O)c1cc(-c2ccc(Cl)c(Cl)c2)nc2ccc(O)cc12`, the growth inhibition in assay [1] is 99% (active); in assay [4], 98% (active). The inhibition in assay [2] was -8%; in assay [3] it was -1%. Also, the result in assay [5], in assay [6], in assay [7] and in assay [8] was inactive.

Regarding `O=C(/C=C/c1ccccc1Cl)NC1CCC(CN2[C@@H]3CC[C@H]2CC(c2c[nH]c4ccccc24)C3)CC1` (some centres undefined), the growth inhibition was 98% (active) in assay [1] and 102% (active) in assay [4]. Also, the inhibition in assay [2] was 56% (active); in assay [3] it was 3%. Moreover, the outcome in assay [5], in assay [6], in assay [7] and in assay [8] was inactive.

In the case of `COc1ccc(CC(C)NCC(O)c2cccc(Cl)c2)cc1C` (centres undefined), the growth inhibition in assay [1] was 78% (active); in assay [4] it was 89% (active). The inhibition is 11% in assay [2] and -6% in assay [3]. Further, the outcome in assay [5], in assay [6], in assay [7] and in assay [8] was inactive.
